A short description of experiment [1]: Caspase-3/7 induction in HepG2 cells by small molecules, qHTS assay (AID 1346978). Further: nearly all actives have a fitted effect of over 15% in size. Further: potency means the concentration at half of the fitted maximal effect. The method in brief:
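Caspase-3/7 induction was measured by Caspase-Glo 3/7 luminescence (30 min, room temperature) after a 17 hr compound exposure of wild-type HepG2 cells seeded at 2,000 per well and pre-incubated 5 hr.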
(In general: qHTS replaces the single test concentration by a dilution series.)

Experiment [2] can be described thus: Caspase-3/7 induction in CHO-K1 cells by small molecules, qHTS assay (AID 1346980). Further: nearly all actives have a fitted effect of over 15% in size. Further: potency means the concentration at half of the fitted maximal effect. In short, it runs like this: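 Luminescent Caspase-Glo 3/7 read (30min, room temperature) quantified apoptosis induction. Cells were wild-type CHO-K1, treated with compound for 17hr at 37 C and 5% CO2.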
The nature of experiment [3]: Caspase-3/7 induction in HepG2 cells by small molecules, qHTS cell viability counter screen (AID 1346981). Further: nearly all actives have a fitted effect of over 30% in size. Further: potency means the concentration at half of the fitted maximal effect. The method in brief:
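Steps: seed 2,000 HepG2 cells per well; incubate 5 hr at 37 C; pin-add compounds in DMSO; incubate 16 hr; add CellTiter-Fluor; after 1 hr at 37 C and 5% CO2, read fluorescence.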

The target of experiment [4] is Nuclear receptor subfamily 1 group I member 2 (Homo sapiens) (UniProt O75469). Kind of experiment: Human pregnane X receptor (PXR) small molecule agonists, qHTS assay (AID 1346982). Further: nearly all actives have a fitted effect of over 35% in size. Further: potency means the concentration at half of the fitted maximal effect. On activation: on the % scale 0 is the no-effect control and ±100 the full control effect. The method in brief: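 Agonist mode qHTS: PXR-Luc HepG2 cells plated 5 hr before DMSO-dissolved compounds were pinned in, cultured 24 hr at 37 C, 5% CO2; ONE-Glo luminescence readout.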
Chain of Nuclear receptor subfamily 1 group I member 2 (Homo sapiens) (O75469 whole entry, looked up): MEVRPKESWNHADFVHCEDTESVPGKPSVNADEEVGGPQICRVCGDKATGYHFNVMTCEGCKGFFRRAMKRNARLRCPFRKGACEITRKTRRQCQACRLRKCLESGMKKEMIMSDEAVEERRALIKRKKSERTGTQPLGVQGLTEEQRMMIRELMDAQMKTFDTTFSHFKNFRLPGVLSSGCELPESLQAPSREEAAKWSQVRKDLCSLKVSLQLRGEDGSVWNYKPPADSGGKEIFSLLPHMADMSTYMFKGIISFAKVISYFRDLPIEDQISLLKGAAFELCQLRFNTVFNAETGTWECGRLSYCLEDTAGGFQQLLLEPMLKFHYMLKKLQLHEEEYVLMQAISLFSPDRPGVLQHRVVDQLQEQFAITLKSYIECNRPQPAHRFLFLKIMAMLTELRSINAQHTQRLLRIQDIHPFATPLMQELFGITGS

The target in experiment [5] is Cytochrome P450 2C9 (Homo sapiens) (UniProt P11712). Kind of experiment: Cytochrome P450 Family 2 Subfamily C Member 9 (CYP2C9) small molecule antagonists: luciferase reporter qHTS assay (AID 1671198). Further: nearly all actives have a fitted effect of over 50% in size. Further: potency means the concentration at half of the fitted maximal effect. In short, it runs like this: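 Enzyme-substrate mix preincubated with compound 10 min at room temperature; reaction started with NADPH regeneration solution, 1 h 37C. Luminescent luciferin product read after 20 min detection reagent.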
Chain of Cytochrome P450 2C9 (Homo sapiens) (P11712 whole entry, looked up): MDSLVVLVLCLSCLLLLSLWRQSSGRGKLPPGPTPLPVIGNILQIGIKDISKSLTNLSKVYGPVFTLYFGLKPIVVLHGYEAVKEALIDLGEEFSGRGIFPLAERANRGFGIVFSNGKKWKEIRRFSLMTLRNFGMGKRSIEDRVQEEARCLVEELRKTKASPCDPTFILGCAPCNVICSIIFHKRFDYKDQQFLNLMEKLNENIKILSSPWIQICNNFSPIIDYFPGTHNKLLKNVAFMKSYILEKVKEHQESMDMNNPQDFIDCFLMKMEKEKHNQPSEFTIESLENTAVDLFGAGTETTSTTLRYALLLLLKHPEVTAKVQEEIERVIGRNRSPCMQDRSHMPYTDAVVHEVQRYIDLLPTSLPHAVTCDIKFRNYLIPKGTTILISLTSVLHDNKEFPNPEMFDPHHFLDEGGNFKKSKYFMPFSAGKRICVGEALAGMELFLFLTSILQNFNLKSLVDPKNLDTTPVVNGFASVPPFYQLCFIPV
(A reporter such as luciferase makes a cellular process visible.)

In experiment [6] the target is Cytochrome P450 1A2 (Homo sapiens) (UniProt P05177). Description: Cytochrome P450 Family 1 Subfamily A Member 2 (CYP1A2) small molecule antagonists: luciferase reporter qHTS assay (AID 1671199). Further: nearly all actives have a fitted effect of over 50% in size. Further: potency means the concentration at half of the fitted maximal effect. In short, it runs like this:
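Inhibition of CYP1A2 conversion of proluciferin to luciferin, detected by luminescence. Reaction run 1 h at room temperature with NADPH regeneration after brief compound preincubation.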

Experiment [7] deals with Voltage-gated inwardly rectifying potassium channel KCNH2 (Homo sapiens) (UniProt Q12809). Description: Human Ether-a-go-go-Related Gene (hERG) channel small molecule antagonists: fluorescence cell-based qHTS assay (AID 1671200).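 Further: hERG-expressing U2OS cells given a thallium stimulus after FluxOR II dye loading; series mostly up to about 77 µM; on the % scale 0 is the no-effect control and ±100 the full control effect; nearly all actives have a fitted effect of over 50% in size.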 The method in brief: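 First, 1000 cells per well are seeded and cultured overnight at 37 C. Next, FluxOR II dye is loaded for 1 h at room temperature, protected from light. After 10 more minutes, stimulus is added and fluorescence is read.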
Chain of Voltage-gated inwardly rectifying potassium channel KCNH2 (Homo sapiens) (Q12809 whole entry, looked up): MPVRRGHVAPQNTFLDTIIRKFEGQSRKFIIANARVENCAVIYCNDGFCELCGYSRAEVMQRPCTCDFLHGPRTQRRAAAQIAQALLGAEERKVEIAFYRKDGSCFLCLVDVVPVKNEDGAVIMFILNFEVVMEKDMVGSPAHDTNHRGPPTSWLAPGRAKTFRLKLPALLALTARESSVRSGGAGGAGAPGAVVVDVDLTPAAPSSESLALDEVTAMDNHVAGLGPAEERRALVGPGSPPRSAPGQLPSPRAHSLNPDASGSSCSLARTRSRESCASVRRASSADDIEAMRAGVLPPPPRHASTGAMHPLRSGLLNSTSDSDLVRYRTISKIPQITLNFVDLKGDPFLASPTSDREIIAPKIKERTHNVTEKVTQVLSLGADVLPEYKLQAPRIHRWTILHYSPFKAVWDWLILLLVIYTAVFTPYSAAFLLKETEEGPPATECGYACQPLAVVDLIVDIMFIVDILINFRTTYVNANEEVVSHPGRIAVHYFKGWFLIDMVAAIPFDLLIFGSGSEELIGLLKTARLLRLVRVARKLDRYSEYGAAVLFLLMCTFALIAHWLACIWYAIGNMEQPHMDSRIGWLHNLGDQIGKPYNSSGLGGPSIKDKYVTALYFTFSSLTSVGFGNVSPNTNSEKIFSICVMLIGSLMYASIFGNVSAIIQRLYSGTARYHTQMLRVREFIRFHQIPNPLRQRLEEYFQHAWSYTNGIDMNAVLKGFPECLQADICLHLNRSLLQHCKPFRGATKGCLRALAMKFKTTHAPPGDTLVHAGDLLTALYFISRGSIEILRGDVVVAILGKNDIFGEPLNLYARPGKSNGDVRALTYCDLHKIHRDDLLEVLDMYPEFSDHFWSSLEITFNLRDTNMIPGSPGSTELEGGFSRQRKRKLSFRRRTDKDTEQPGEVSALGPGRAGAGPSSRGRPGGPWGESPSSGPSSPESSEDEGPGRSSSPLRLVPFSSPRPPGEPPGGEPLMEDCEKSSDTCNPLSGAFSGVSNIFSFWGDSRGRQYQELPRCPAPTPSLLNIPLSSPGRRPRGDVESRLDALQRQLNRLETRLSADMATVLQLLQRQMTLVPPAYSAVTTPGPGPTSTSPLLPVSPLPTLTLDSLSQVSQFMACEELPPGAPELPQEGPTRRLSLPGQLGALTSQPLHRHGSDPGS
A general note: The hERG channel carries a current that helps repolarise heart muscle cells.

The target in experiment [8] is Cytochrome P450 3A4 (Homo sapiens) (UniProt P08684). Description: Cytochrome P450 Family 3 Subfamily A Member 4 (CYP3A4) small molecule antagonists: luciferase reporter qHTS assay (AID 1671201). Further: nearly all actives have a fitted effect of over 50% in size. Further: potency means the concentration at half of the fitted maximal effect. In short, it runs like this:
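Enzyme and proluciferin substrate are mixed with test chemicals for 10 min, then NADPH regeneration system drives turnover for 1 h at room temperature. A detection reagent halts the reaction; luminescence after 20 min gives relative activity.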

Experiment [9] has as its target Cytochrome P450 2D6 (Homo sapiens) (UniProt P10635). Description: Cytochrome P450 Family 2 Subfamily D Member 6 (CYP2D6) small molecule antagonists: luciferase reporter qHTS assay (AID 1671196). Further: nearly all actives have a fitted effect of over 50% in size. Further: potency means the concentration at half of the fitted maximal effect. In short, it runs like this:
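P450-Glo format: CYP2D6 converts a proluciferin substrate to luciferin in an NADPH-driven reaction lasting 1 h at room temperature. Light output, proportional to CYP2D6 activity, reflects interference by test chemicals.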

Experiment [10] addresses Cytochrome P450 2C19 (Homo sapiens) (UniProt P33261). Kind of experiment: Cytochrome P450 Family 2 Subfamily C Member 19 (CYP2C19) small molecule antagonists: luciferase reporter qHTS assay (AID 1671197). Further: nearly all actives have a fitted effect of over 65% in size. Further: potency means the concentration at half of the fitted maximal effect. In short, it runs like this: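 Inhibition of CYP2C19 was scored from loss of luminescence in a P450-Glo proluciferin substrate assay, NADPH-started and run 1 h at 37C, with ketoconazole as positive control.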

Experiment [11] has as its target Nuclear receptor subfamily 1 group I member 2 (Homo sapiens) (UniProt O75469). Description: CYP3A4 induction through human pregnane X receptor (PXR) by small molecules, qHTS assay (AID 1346984). Further: nearly all actives have a fitted effect of over 40% in size. Further: potency means the concentration at half of the fitted maximal effect. On activation: on the % scale 0 is the no-effect control and ±100 the full control effect. The method in brief:
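Steps: seed DPX-2 cells, 5 hr at 37C; pin-transfer compounds; 24 hr at 37C; add Luciferin-IPA (3uM final), 3 hr at 37C; add One-Glo, 30 min RT; read luminescence.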

The target is the same in experiment [12]. Description: Human pregnane X receptor (PXR) activation by small molecules, qHTS assay (AID 1346985). Further: nearly all actives have a fitted effect of over 40% in size. Further: potency means the concentration at half of the fitted maximal effect. On activation: on the % scale 0 is the no-effect control and ±100 the full control effect. In short, it runs like this: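 DPX-2 cells (HepG2 co-transfected with a PXR response element and a CYP3A4-promoter luciferase construct) were seeded at 2,000 per well, rested 5 hr at 37C, then exposed to DMSO-dissolved compounds for 24 hr. Activation was read as luciferase luminescence.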

Experiment [13] in a line: Caspase-3/7 induction in CHO-K1 cells by small molecules, qHTS cell viability counter screen (AID 1346979). Further: potency means the concentration at half of the fitted maximal effect; nearly all actives have a fitted effect of over 35% in size. The method in brief:
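Seeding: 1,500 CHO-K1 cells/well. Rest: 5hr, 37C. Treatment: compounds in DMSO, 16hr. Read: CellTiter-Fluor, 1hr, fluorescence.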

Experiment [14] has as its target Nuclear receptor subfamily 1 group I member 2 (Rattus norvegicus) (UniProt Q9R1A7). Description: Rat pregnane X receptor (rPXR) activation by small molecules, qHTS assay (AID 1346983). Further: on the % scale 0 is the no-effect control and ±100 the full control effect; nearly all actives have a fitted effect of over 20% in size. As to conditions: rPXR luciferase reporter cells, One-Glo luminescence, 24 h; max activation: active compounds read high. In short, it runs like this:
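Luminescent readout (One-Glo luciferase, 30 min room temperature) followed 24 hr compound treatment at 37 C of rPXR cells plated 2,000 per well and preincubated 5hr; qHTS format with compounds delivered in DMSO.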

Values without a mark were called inactive. Results filed as inconclusive are left out. Active and inactive are the calls of the source. The call rests on the fitted dose curve; in most records, active means well fitted curve in the direction sought with a large enough effect in the repeat runs; inconclusive means weak or mixed curves; inactive means no such curve, though single readings can be large; an effect the other way counts as inactive or inconclusive.

Chain of Cytochrome P450 2C19 (Homo sapiens) (P33261 whole entry, looked up): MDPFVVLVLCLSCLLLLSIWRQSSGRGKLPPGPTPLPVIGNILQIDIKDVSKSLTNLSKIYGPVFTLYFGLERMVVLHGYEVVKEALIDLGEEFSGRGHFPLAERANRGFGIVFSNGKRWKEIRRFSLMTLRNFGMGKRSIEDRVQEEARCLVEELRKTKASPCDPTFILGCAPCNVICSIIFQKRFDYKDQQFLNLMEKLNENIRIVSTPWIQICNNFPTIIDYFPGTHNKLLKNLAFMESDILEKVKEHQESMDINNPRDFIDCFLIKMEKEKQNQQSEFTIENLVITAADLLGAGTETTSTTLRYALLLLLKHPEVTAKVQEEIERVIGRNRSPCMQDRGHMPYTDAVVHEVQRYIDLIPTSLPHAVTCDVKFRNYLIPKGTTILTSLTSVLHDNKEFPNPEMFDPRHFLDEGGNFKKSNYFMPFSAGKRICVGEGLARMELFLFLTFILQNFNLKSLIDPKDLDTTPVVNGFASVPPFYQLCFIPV
Chain of Cytochrome P450 2D6 (Homo sapiens) (P10635 whole entry, looked up): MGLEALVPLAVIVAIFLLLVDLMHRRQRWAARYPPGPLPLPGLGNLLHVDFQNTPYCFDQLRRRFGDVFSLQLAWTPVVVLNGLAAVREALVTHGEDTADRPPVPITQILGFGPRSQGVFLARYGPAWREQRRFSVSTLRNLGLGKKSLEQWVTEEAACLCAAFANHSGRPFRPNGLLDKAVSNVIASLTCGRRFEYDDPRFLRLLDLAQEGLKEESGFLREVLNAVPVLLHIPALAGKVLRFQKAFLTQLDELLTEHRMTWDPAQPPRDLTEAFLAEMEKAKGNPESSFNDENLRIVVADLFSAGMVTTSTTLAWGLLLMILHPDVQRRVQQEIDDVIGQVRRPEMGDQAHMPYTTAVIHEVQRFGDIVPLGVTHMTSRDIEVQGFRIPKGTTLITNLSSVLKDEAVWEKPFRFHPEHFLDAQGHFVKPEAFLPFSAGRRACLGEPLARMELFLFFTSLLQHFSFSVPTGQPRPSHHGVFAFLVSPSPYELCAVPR
Chain of Cytochrome P450 1A2 (Homo sapiens) (P05177 whole entry, looked up): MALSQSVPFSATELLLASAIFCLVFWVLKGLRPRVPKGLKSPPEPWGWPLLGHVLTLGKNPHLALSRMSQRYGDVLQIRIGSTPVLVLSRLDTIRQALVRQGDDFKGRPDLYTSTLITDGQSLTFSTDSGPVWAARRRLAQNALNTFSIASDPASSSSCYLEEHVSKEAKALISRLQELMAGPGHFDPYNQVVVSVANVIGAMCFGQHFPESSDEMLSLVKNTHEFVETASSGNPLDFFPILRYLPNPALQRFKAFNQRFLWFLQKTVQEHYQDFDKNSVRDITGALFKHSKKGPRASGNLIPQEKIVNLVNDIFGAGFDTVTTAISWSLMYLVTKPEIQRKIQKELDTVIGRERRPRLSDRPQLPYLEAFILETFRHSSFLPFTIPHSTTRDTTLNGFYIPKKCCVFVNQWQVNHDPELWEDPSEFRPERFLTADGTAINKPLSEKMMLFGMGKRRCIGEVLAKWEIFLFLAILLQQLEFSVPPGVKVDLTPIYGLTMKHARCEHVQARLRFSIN
Chain of Cytochrome P450 3A4 (Homo sapiens) (P08684 whole entry, looked up): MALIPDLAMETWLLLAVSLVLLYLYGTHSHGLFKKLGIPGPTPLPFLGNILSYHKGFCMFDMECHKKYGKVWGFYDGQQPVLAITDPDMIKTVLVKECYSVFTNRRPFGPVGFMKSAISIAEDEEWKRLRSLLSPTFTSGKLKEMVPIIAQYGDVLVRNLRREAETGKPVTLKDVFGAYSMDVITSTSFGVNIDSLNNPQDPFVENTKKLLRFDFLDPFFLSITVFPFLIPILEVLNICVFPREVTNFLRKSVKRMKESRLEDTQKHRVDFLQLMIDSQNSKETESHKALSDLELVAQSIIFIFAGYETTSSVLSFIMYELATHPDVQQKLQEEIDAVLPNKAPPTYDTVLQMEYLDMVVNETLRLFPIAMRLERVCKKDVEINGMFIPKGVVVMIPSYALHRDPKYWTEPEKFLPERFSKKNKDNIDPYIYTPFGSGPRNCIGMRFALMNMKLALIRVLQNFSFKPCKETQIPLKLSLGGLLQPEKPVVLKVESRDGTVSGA
Chain of Nuclear receptor subfamily 1 group I member 2 (Rattus norvegicus) (Q9R1A7 whole entry, looked up): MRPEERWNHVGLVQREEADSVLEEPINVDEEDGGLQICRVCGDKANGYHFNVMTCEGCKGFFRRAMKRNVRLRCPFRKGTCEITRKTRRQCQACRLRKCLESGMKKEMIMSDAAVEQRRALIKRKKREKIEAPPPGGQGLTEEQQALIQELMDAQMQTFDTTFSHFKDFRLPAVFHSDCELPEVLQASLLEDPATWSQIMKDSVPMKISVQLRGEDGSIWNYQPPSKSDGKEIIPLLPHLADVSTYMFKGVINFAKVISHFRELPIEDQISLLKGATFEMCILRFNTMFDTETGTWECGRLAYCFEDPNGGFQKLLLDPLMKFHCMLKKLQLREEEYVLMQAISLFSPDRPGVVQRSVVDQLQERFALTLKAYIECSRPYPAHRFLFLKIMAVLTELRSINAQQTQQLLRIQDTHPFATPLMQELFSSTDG

In the case of `CC[C@H]1O[C@]2(CC[C@@H]1C)C[C@@H]1C[C@@H](C/C=C(\C)C[C@@H](C)/C=C/C=C3\CO[C@@H]4[C@H](O)C(C)=C[C@@H](C(=O)O1)[C@]34O)O2`, the Potency was 30.4 µM (active) in [1]; 13.6 µM (active) in experiment [2]; 42.9 µM (active) in experiment [3]; 6.06 µM (active) in experiment [4]; 12.5 µM (active) in experiment [5]; 5.59 µM (active) in experiment [8]. The Potency result in [6] and in experiment [7] was “inactive” throughout.
For the compound `Cc1cccc2c1cc1ccc3cccc4ccc2c1c34`, the Potency result in experiment [1], in [2], in experiment [4], in [9], in experiment [10] and in [7] was “inactive” in each case. Moreover, the Potency result in [8] is “inactive”. In experiment [6], the Potency is 0.205 µM (active).
`Cc1cc(=O)oc2cc(N(C)C)ccc12`: the Potency entry in experiment [1], in [2] and in [7] was “inactive” throughout. Moreover, the Potency is 48.6 µM (active) in experiment [4], 44.8 µM (active) in experiment [5], 6.33 µM (active) in experiment [6] and 25.2 µM (active) in experiment [8].
Turning to `CCCCN1CCCC[C@H]1C(=O)Nc1c(C)cccc1C`, the Potency result in [1], in experiment [2], in experiment [3], in [10], in experiment [5] and in experiment [7] was “inactive” in each case. Besides, the Potency in [9] was 0.617 µM (active); in [6] it was 17.4 µM (active).
For the compound `Nc1cc(C(F)(F)F)ccc1S`, the Potency entry in experiment [1], in experiment [3] and in experiment [7] was “inactive” in each case. For the same compound, the Potency in [4] is 13.3 µM (active); in experiment [10], 2.19 µM (active); in experiment [5], 2.19 µM (active); in experiment [6], 12.3 µM (active).
Consider `CS(=O)(=O)CCNCc1ccc(-c2ccc3ncnc(Nc4ccc(OCc5cccc(F)c5)c(Cl)c4)c3c2)o1`, for which the Potency is 33.5 µM (active) in [1], 29.8 µM (active) in [3] and 8.71 µM (active) in experiment [10]. Moreover, the Potency result in experiment [2] and in experiment [6] was “inactive” in each case.
Take `CC(=O)S[C@@H]1CC2=CC(=O)CC[C@]2(C)[C@H]2CC[C@@]3(C)[C@@H](CC[C@@]34CCC(=O)O4)[C@H]12`: the Potency entry in experiment [1] and in experiment [2] was “inactive” throughout. For the same compound, the Potency in [10] was 6.33 µM (active).
Consider `CC(C)(C)C(=O)OCOC(=O)[C@@H]1N2C(=O)[C@@H](NC(=O)[C@H](N)c3ccccc3)[C@H]2SC1(C)C`, for which the Potency result in experiment [1], in [2], in experiment [3], in experiment [11], in experiment [12] and in [9] was “inactive” throughout. The Potency result in experiment [10], in experiment [6] and in [7] was “inactive” each time. Also, in experiment [5], the Potency was 24.5 µM (active).
`CN1CCN(CCC(=O)N2c3ccccc3Sc3ccc(C(F)(F)F)cc32)CC1`: the Potency in experiment [13] was 23.7 µM (active); in experiment [3], 29.8 µM (active); in experiment [11], 14.1 µM (active); in experiment [12], 15.8 µM (active); in [9] it was 0.155 µM (active). Further, the Potency result in experiment [2], in experiment [4] and in experiment [5] was “inactive” in each case. Besides, in [14], the max activation is -0.926%.
In the case of `O=C(Nc1cccc(C(F)(F)F)c1)c1cc(Br)cc(Br)c1O`, the Potency entry in [1], in [2], in [11], in [12], in [9] and in [7] was “inactive” each time. The Potency in experiment [4] was 17.2 µM (active); in experiment [10], 56.4 µM (active); in experiment [5], 14.2 µM (active); in [6], 56.4 µM (active); in experiment [8], 22.4 µM (active).

(Values after PubChem BioAssay (Tox21).)
